Screens (PubChem)
FMDV inh: blocks foot and mouth disease virus; FMDV antiviral cell-based qHTS; 1.2% of 410,000 active; Potency, µM (top dose mostly 57.9 µM), for the others: top-dose activity change, negative = inhibition, usual class: inhibitors; calls by dose curve; tested in HEK293T cells; note: read-out not given here; potency is the fitted concentration of half-maximal effect; nearly all actives have a fitted effect of over 45% in size
MARV entry inh: inhibitors of Marburg virus binding or cell entry | 1.8% of 300,000 active | AID 540276 | Potency, µM (doses to about 37.8 µM), for the others: at the top dose activity change, negative = inhibition, actives largely listed as inhibitors | Marburg virus pseudotyped entry inhibition, cell reporter; calls by dose curve; tested in HEK293 cells; note: potency is the fitted concentration of half-maximal effect
HCV inh: blocks hepatitis C virus | Huh7.5.1 HCVcc-Cre infection, luciferase reporter, 44 h | Potency, µM (highest dose often 41.8 µM), inactives show at the top dose activity change, negative = inhibition, actives largely listed as inhibitors | 3.4% of 340,000 active | AID 651820; active = well fitted inhibition curve with a large enough effect; inconclusive = small, poorly fitted or top-dose-only effect, or another doubt; inactive = no such curve, though single readings can be large or run the other way; note: potency is the fitted concentration of half-maximal effect
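Reporter virus HCVcc-Cre (~0.5 moi) infects cells exposed to compound; seeding density 1,000 cells/well with 4 h settling beforehand. Luminescence, 15 sec read, taken 44 h post-infection following a 15 min RT substrate incubation.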
HCMV inh: inhibitors of human cytomegalovirus; HFF cells, HCMV-luciferase reporter, 72 h; hits give low values; activity change, negative = inhibition, % at 57.5 µM; 4.5% of 410,000 active; in the data active = activity change below about -60%; inconclusive = no clear call, values can overlap the other calls; inactive = above about -39%
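After 16 h attachment at 37C, HFF cells received test compound and HCMV-luciferase (1 PFU/cell); reporter luminescence read 72 h later, data normalized against buffer-only and known inhibitor Salinomycin.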
Lassa entry inh: Lassa virus entry inhibition. Lassa virus pseudotype entry inhibition, cell reporter. Potency, µM (top dose mostly 37.9 µM), for the others: top-dose activity change, negative = inhibition, hits mostly inhibitors. 1.2% of 300,000 active. AID 540256; calls by dose curve; tested in HEK293 cells; note: potency is the fitted concentration of half-maximal effect; nearly all actives have a fitted effect of over 50% in size
Starred values were filed as active, the others as inactive; u = inconclusive; x = not tested or not shown; [ ] = remark or other dose. Rows were chosen to be rich in hits. Some 7.9% of all compounds tested hit in one or more screens of this group. % is set by controls: 0 for no effect and ±100 for the full control effect.

SMILES | FMDV inh | MARV entry inh | HCV inh | HCMV inh | Lassa entry inh
Cc1cc(/C=C2\SC(=Nc3ccc(F)cc3)NC2=O)c(C)n1-c1ccc(S(N)(=O)=O)cc1 | 35µM* | u | 3.5µM* | -84* | u
CN(Cc1ccccc1)C(=O)COC(=O)C1CCN(S(=O)(=O)c2ccc(Cl)c(C(F)(F)F)c2)CC1 | -21% | -18%[46.1 µM] | -2%[8.37 µM] | -66* | 6%
COc1ccccc1N1C(=O)c2ccccc2NC1c1ccncc1 (stereo unspecified) | -10% | -2%[46.1 µM] | 0% | 3 | -5%
CCCN(C(=O)c1ccc2c(SCC(=O)O)c3c(nc2c1)CCC3)c1cccc(C)c1 | -10% | x | 12% | -60* | x
Cc1cc(C(C)(C)CC(C)(C)C)ccc1OCCOCC[N+](C)(C)Cc1ccccc1 | u | x | 2.8µM* | -94* | x
COc1cc(OC)c(OC)cc1CN1CCc2nc(N3CCN(c4ncccn4)CC3)ncc2C1 | u | x | x | -71* | -8%[46.1 µM]
Cc1cc(=O)oc2c3c(cc(OCC(=O)NCc4ccccc4)c12)OC(C)(C)CC3 | -28% | x | 5.6µM* | 57 | x
CN(C)S(=O)(=O)c1cc(NC(=O)COC(=O)Cc2cccc3ccccc23)ccc1Cl | u | -5% | -11% | 57 | u
CN(C)C(=O)c1cccc(-c2cnc3c(NC=O)cc(-c4cccc(C(F)(F)F)c4)cn23)c1 | 32µM* | x | x | u | x
CC1CCN(c2ncnc3ccccc23)CC1 | u | -1% | 11µM* | -72* | 0%
CS(=O)(=O)N(CC(=O)N1CCCC1)c1cccc(F)c1 | 1% | u | 10% | 24 | 5%
Cn1c(CCN2CCCCC2)nc2cc(NC(=O)COc3ccc(Cl)cc3)ccc21 | -15% | x | u | -70* | x
CC(C)CCNC(=O)c1ccc2c(c1)NC(=O)C(C(C)C)N2 (stereo unspecified) | -3% | 17%[46.1 µM] | x | 26 | -4%[46.1 µM]
CNS(=O)(=O)c1cccc(C(=O)OCCCOC(=O)c2cccc(S(=O)(=O)NC)c2)c1 | 0% | -15% | 11µM* | -17 | u
COc1cccc(NC(=O)C2Cc3ccccc3CN2C(=O)c2ccco2)c1 (stereo unspecified) | 25% | u | -16% | 24 | 10%[46.1 µM]
Cc1n[nH]c(C)c1S(=O)(=O)N1CCCC(C(=O)Nc2nccs2)C1 (stereo unspecified) | 0% | u | -12% | -98* | -1%
CCCc1ccc2oc(C(=O)N(Cc3ccncc3)CC3CCCO3)c(C)c2c1 (stereo unspecified) | 17% | u | u | -13 | 6.3µM*
COc1ccc(OC)c(/C=C/C(=O)c2ccc(Cl)cc2)c1 | 22µM* | -4% | u | -10 | 4%
CCN(Cc1ccccc1)C(=O)Cn1c(=O)n(-c2ccc(Cl)c(Cl)c2)c(=O)c2c(C)c(C(=O)N(C)C)sc21 | -15% | x | x | -21 | 27%[46.1 µM]
CCOc1ccccc1NC(=O)Nc1ccc2nc(N3CCN(C)CC3)cc(C)c2c1 | 23% | x | x | -106* | u
O=C(OCCC12CC3CC(CC(C3)C1)C2)c1ccc(NCc2cc(O)ccc2O)cc1 | u | 1.8µM* | 2.2µM* | -77* | 1.3µM*
O=[N+]([O-])c1ccc(Cl)c(C2Nc3cccc4cccc(c34)N2)c1 | -23% | -26% | -29% | -81* | 1%
CC(C)Cn1nc(NC(=O)C2CCCO2)c2cc3ccccc3nc21 (stereo unspecified) | -19% | u | -26% | -38 | -12%
O=C(CSCc1ccc(Cl)cc1)Nc1cc([N+](=O)[O-])ccc1O | -10% | u | 2.2µM* | -36 | u
CCNc1ccc(Br)cc(C(=O)/C=C/c2ccc(Cl)cc2)c1=O | u | u | u | x | -5%
SMILES | FMDV inh | MARV entry inh | HCV inh | HCMV inh | Lassa entry inh
CC(=O)Nc1ccc(NC(=O)Cc2ccc(-c3ccccc3)cc2)cc1 | -3% | x | 7% | -29 | x
O=c1cc(N2CCN(c3ccccc3)CC2)[nH]c(=O)n1C1CCCCC1 | 2% | 4% | -4% | 13 | 22%
O=c1c2c(nc3cc(-c4ccccc4)[nH]n13)CCC2 | -20% | -21% | 13% | 51 | 4µM*
CC(=O)c1ccc(F)c(-c2cc(C)cc3c2OC(CNC(=O)c2cccnc2)C3)c1 (stereo unspecified) | -3% | x | x | x | x
O=[N+]([O-])c1cc([N+](=O)[O-])c2cc3ccccc3nc2c1 | 28µM* | u | u | 41 | u
CCc1nn2c(=O)cc(COC(=O)c3ccccc3NC(=O)COc3ccc(C)c(C)c3)nc2s1 | -9% | x | x | u | -3%[46.1 µM]
CN(C)CCCc1cc(C(=O)Nc2ccc(-c3ccncc3)cc2)ccc1O | -14% | u | x | x | u
O=C1[C@H]2[C@@H]3[C@@H](O)[C@H](O)CC(=NOCc4ccccc4)[C@H]3CC[C@H]2C(=O)N1Cc1ccc2c(c1)OCO2 | x | -38%[14.2 µM] | x | x | -19%[14.3 µM]
O=C(CNc1ccccc1)N/N=C/c1ccc([N+](=O)[O-])o1 | -4% | 18µM* | u | -82* | u
CN(c1ccccc1)S(=O)(=O)c1cc(C(=O)Nc2ccccc2N2CCOCC2)ccc1Cl | u | x | u | -18 | x
COC(=O)C1=C2CCO[C@@H]2[C@H]2[C@@H](C)[C@H](OC)c3ccccc3[C@H]12 | x | 0%[14.2 µM] | x | x | u
CCN(Cc1ccc(OC)c(COC)c1)CC1CCCN(CCc2cccc(OC)c2)C1 (stereo unspecified) | -30% | x | 7.9µM* | -75* | x
COc1ccc(NS(=O)(=O)c2cc(NC(=O)c3cccc(OCc4c(C)noc4C)c3)ccc2OC)cc1 | 55% | u | u | -65* | u
CNCCC1Sc2ccccc2Oc2ccccc21 (stereo unspecified) | 6% | u | 12% | -29 | u
CCCCOc1ccc(S(=O)(=O)Nc2cccnc2)cc1 | x | u | 10µM* | -76* | -13%
O=C1CCC2=C(CC(O)=C(O)C2)O1 | x | 5% | x | x | x
S=C(NCc1ccco1)Nc1ccc(Cl)cc1Cl | 42% | 6% | -14% | -74* | -1%
Cc1nc([N+](=O)[O-])c(C(=O)OCc2ccccc2F)n1C | 6% | 14%[46.1 µM] | -21% | u | 11%
Cc1ccc(S(=O)(=O)c2c(C(=O)c3ccccc3)cnc3cc4c(cc23)OCCO4)cc1 | 13% | u | -3% | -99* | u
